Assay results: PubChem BioAssay AID1346378 (National Center for Advancing Translational Sciences (NCATS), 2018)
Among all 420,000 compounds or so, about 540 (0.13%) were called active. No stated cut-off is given here; in the data, active means activity change below about -50%; inconclusive means mostly about -30% to -49%; inactive means weaker than that. The sample as a whole holds a higher share of actives than the screen did.

What follows are compounds tested against Phosphatidylinositol 4-kinase type 2-alpha (Homo sapiens) (UniProt Q9BTU6) (assay: qHTS for small molecular inhibitors of PI4K2A). Conditions: purified PI4K2A, ADP-Glo luminescence, 1 h; at 76.9 µM, stronger effect = lower value.
Sequence of Phosphatidylinositol 4-kinase type 2-alpha (Homo sapiens) (Q9BTU6 whole entry, looked up): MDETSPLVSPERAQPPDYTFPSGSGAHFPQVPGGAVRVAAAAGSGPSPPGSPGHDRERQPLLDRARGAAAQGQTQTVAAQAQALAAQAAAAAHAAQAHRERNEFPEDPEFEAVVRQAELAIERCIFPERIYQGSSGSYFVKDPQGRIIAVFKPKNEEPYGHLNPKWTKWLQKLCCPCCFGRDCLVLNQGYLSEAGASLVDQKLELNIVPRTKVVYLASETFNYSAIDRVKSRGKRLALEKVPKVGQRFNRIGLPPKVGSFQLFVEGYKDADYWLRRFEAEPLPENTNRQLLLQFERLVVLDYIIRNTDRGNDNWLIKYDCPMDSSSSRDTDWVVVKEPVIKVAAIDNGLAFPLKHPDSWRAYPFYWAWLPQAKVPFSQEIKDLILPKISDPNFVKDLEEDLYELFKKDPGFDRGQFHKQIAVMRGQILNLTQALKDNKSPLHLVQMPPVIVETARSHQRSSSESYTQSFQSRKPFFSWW
Description: The phosphatidylinositol 4-phosphate (PI4P) is emerging as a key regulator of lipid transfer in ER-membrane contact sites. The four different phosphatidylinositol 4-kinase (PI4K) enzymes generate PI4P in different membrane compartments supporting distinct cellular processes many of which are crucial for the maintenance of cellular integrity but also hijacked by intracellular pathogens. The goal of this screening project is to search for small molecular inhibitors of PI4K2A based on a high throughput screening strategy.The ADP-Glo assay was used as a starting point to develop a miniaturized version for HTS applications. To implement the HTS screen, the PI4K ADP-Glotrade mark Kinase assay (Promega, V9102) was miniaturized for the 1536-well format used at NCGC.
For the robotic screening, the ADP-Glo assay using the ADP-Glotrade mark Kinase Assay kit from Promega was miniaturized and optimized on 1536-well white solid bottom plates (Greiner Bio-one). The substrate, 1.2 mM PI, prepared in the assay buffer (40mM Tris pH7.5, 20mM MgCl2, 1mM EGTA, 0.4% Triton X-100, 0.5mM DTT, 0.5mg/ml BSA) and PI4K2A enzyme, diluted also in the assay buffer to 4ug/mL, were dispensed onto the plates in equal volumes (1microl/well), pinned with 23 nL/well tested compounds or control followed by dispensation of 1microl/well 300microM ATP. The plates were incubated for one hour. Then, 2 µL/well of ADP-Glo reagent was added and incubated for 40 minutes. Next, 4microL/well of Kinase Detection Buffer was added to the plates and incubated for additional 40 minutes. All incubation steps were performed at ambient temperature. The resulting luminescence signal was measured on Viewlux plate reader (PerkinElmer). Adenosine, a partial non-specific inhibitor, was used as a positive control at 100microM final concentration to assess the assay's quality and plate-to-plate reproducibility. We also used "no enzyme" control to gauge the assay's maximal potential inhibition (IC100).
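Wherever activity change, negative = inhibition is given: -100% = wells without enzyme as full effect.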

Row | Structure (SMILES) | activity change, negative = inhibition
1 | C=CCN(CC=C)C(=O)Nc1ccc(OCC)cc1 | 7.59% (inactive)
2 | C=CCN1C(=O)NC(=O)/C(=C/c2ccc(OCC(=O)Nc3ccc(C)cc3)cc2)C1=O | -53.5% (active)
3 | CCCOC(=O)c1cncn1C(C)c1ccccc1 (stereo not given) | -0.694% (inactive)
4 | CCC(=O)c1ccc(OCC(=O)N2CCN(CC(=O)Nc3ccc(C)cc3)CC2)cc1 | -4.83% (inactive)
5 | CO[C@]12CC[C@@]3(C[C@@H]1[C@](C)(O)C(C)(C)C)[C@@H]1Cc4ccc(O)c5c4[C@@]3(CCN1CC1CC1)[C@H]2O5 | inactive
